VDR inh – vitamin D3 receptor (human) inhibition; Potency, µM, inactives show max response, negative = inhibition, most hits filed as inhibitors; P11473; 400,000 tested, 0.93% active; VDR-SRC2-3 peptide fluorescence polarization, 2 h; note: % is set by controls: 0 for no effect and ±100 for the full control effect
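The screen uses fluorescence polarization to detect compounds that interfere with recruitment of the SRC2-3 coactivator peptide to VDR; plates are read after 2 h at room temperature.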
PTAP TSG101 blk – blocks PTAP/TSG101 interaction to inhibit HIV-1 budding | Q99816 | Fluorescence polarization, FITC-PTAP peptide / Tsg101 binding | Potency, µM (highest dose often 115 µM), for inactives: at the top dose activity change, negative = inhibition, hits mostly inhibitors | 340,000 tested, under 10 active | AID 493005; active = well fitted inhibition curve with a large enough effect in the main read-out, with a control signal flat, not every such curve was filed as active; inconclusive = small, poorly fitted or top-dose-only effect, or effect the other way, or a change in a side signal; inactive = no such curve, though single readings can be large or run the other way; note: % of control where 0% means no effect
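Fluorescence anisotropy tracks displacement of a FITC-tagged PTAP peptide (50 nM) from the Tsg101 binding domain (10 uM), following a 20 min room-temperature incubation at pH 7.5.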
KAT2A inh – blocks human GCN5L2 histone acetyltransferase; GCN5L2 HAT assay, ThioGlo1 CoA-SH fluorescence; Q92830; Potency, µM (top dose mostly 58.9 µM), for the others: at the top dose activity change, negative = inhibition, hits mostly inhibitors; 390,000 tested, 0.21% active; note: % is set by controls: 0 for no effect and ±100 for the full control effect
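Fluorescence readout, Ex340nm/Em540nm: ThioGlo1 (50uM final) reacts with free CoA thiol released as 20nM GCN5L2 acetylates H3(1-25) peptide (75uM) using acetyl-CoA (70uM). Compound and enzyme sat 15 min beforehand; 20 min room-temperature reaction.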
PLK1 PBD inh – blocks phosphopeptide binding to human PLK1 polo-box domain; P53350; Plk1 PBD binding of FITC phosphopeptide, fluorescence polarization; Potency, µM, without a hit: max response, negative = inhibition, usual class: inhibitors; 360,000 tested, 2.8% active; AID 720504; note: series mostly up to about 57 µM; % is set by controls: 0 for no effect and ±100 for the full control effect; nearly all actives have a fitted effect of over 65% in size
USP1 inh – blocks the human USP1/UAF1 deubiquitinase complex. recombinant USP1/UAF1, Ub-Rhodamine cleavage fluorescence. Potency, µM (doses to about 57.1 µM), inactives show at the top dose activity change, negative = inhibition, usual class: inhibitors. 390,000 tested, 0.23% active. AID 743255; note: % is set by controls: 0 for no effect and ±100 for the full control effect; nearly all actives have a fitted effect of over 60% in size
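1 nM enzyme complex + cpd, 15 min RT; start with Ub-Rho 150nM final; kinetic fluorescence ex 480/em 540, 6 reads q60 s. Buffer 50mM HEPES pH 7.8, 0.5mM EDTA, 0.1 mg/ml BSA, 1mM TCEP, 0.01% Tween-20.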
Active calls of the source: *; ? = inconclusive; / = no result given. Rows were chosen to be rich in hits. Some 3% of all compounds tested hit in one or more screens of this group. Unless noted, calls come from the whole dose curve; as a rule, active = well fitted curve in the direction sought with a large enough effect; inconclusive = small, poorly fitted or top-dose-only effect, or another doubt; inactive = no such curve, though single readings can be large; an effect the other way counts as inactive or inconclusive. Potency is the fitted concentration of half-maximal effect.

SMILES | VDR inh | PTAP TSG101 blk | KAT2A inh | PLK1 PBD inh | USP1 inh
CN(C(=O)COC(=O)CSc1ccc([N+](=O)[O-])cc1)c1ccccc1 | 89.1µM* | -3.2% | -9.0% | 13.4µM* | -1.6%
Cn1c(=O)c2[nH]c(Br)nc2n(C)c1=O | 1.9% | / | -8.4% | / | /
COc1ccc(C)cc1NC(=O)C1CCC(CNS(=O)(=O)c2ccc3c(c2)CCCC(=O)N3)CC1 (stereo unspecified) | 16.0% | / | -10.2% | / | -17.9%
O=C1CCC(C(=O)OCc2cc(Cl)ccc2OC(F)F)N1 (stereo unspecified) | ? | -1.1% | -6.5% | 26.7µM* | -12.3%
Cc1cc(C)n2c(SCC(=O)Nc3ccc(F)cc3)nnc2n1 | ? | -1.3% | -12.8% | 21.2µM* | -20.6%
CN[C@@H]1[C@H](O[C@@H]2O[C@H](C)[C@@](O)(CO)[C@H]2O[C@H]2[C@H](O)[C@H](O)[C@H](N=C(N)N)[C@@H](O)[C@@H]2N=C(N)N)O[C@@H](CO)[C@H](O)[C@H]1O | 50.1µM* | / | -4.7% | / | /
CCCN1C(=O)C(O)(CC(=O)c2ccc(OC)c(OC)c2)c2ccccc21 (stereo unspecified) | -0.2% | / | 0.3% | / | -18.7%
Cc1cc(-c2ccc(S(=O)(=O)N3CCN(c4ccc(Cl)cc4)CC3)s2)on1 | -1.3% | / | -1.8% | / | 1.6%
Cc1cccn2cc(CNC(=O)c3ccco3)nc12 | -19.1% | -1.7% | 35.5µM* | -8.1% | -14.1%
CCOc1cc(C(=O)N2CCC(CC3CC(c4cccc(Br)c4)=NO3)(C(=O)NCC3CCCCC3)CC2)cc(OCC)c1OCC (stereo unspecified) | -13.4% | 0.1% | -8.6% | -5.6% | -21.3%
COC(=O)C1(C(=O)OC)Cc2conc2[C@H]1c1ccccc1 | 0.3% | / | / | / | /
CC(C)c1ccc(N(CC(=O)NC2CCCC2)C(=O)CCC(=O)Nc2ccccn2)cc1 | -29.9% | -4.3% | -2.3% | 23.8µM* | -15.5%
C=C/C(C)=C/CC1C(=C)CCC2C(C)(C(=O)O)CCCC12C (stereo unspecified) | 11.1% | -1.9% | -4.9% | 18.9µM* | -19.3%
CSc1nc(=S)c2[nH]c(=S)[nH]c2[nH]1 | ? | -10.6% | 3.16µM* | 2.67µM* | -8.3%
CC1(C)CC(=S)Nc2ccccc2S1 | ? | -6.6% | -6.2% | 26.7µM* | ?
O=C(CSc1ccc2nnc(CCNC(=O)c3ccc(F)cc3)n2n1)NCc1ccco1 | 13.2% | 1.5% | -19.6% | -8.1% | -7.0%
O=C(NCCc1ccc(Cl)cc1)c1ccc(Cn2c(=O)c3cccn3c3cccnc32)cc1 | 4.4% | / | -0.2% | / | -0.3%
Clc1ccc(-c2nc(CSc3ccccn3)cs2)cc1 | / | / | / | -23.5% | -24.5%
CC(C)n1c(=S)[nH]c2ccccc21 | -8.2% | 0.5% | -7.7% | 25.1µM* | -7.8%
O=C1/C(=C/c2ccccc2)SC(=S)N1N1C(=O)C2CC2C1=O (stereo unspecified) | -25.2% | -2.7% | -15.0% | -21.7% | -18.3%
COc1ccc(NCC(=O)N/N=C/c2cc([N+](=O)[O-])ccc2N2CCCC2)cc1 | ? | 2.1% | -6.5% | 13.4µM* | -20.6%
CC(=O)NCCNc1ccnc(-c2ccccc2C)n1 | -0.8% | / | -4.7% | / | /
O=C(CCN1C(=O)/C(=C/c2ccc(Cl)cc2)SC1=S)Nc1ccc(C(=O)O)cc1 | -0.3% | -4.7% | -8.7% | 29.9µM* | 3.0%
N#Cc1c(-c2ccccc2)nc(SCc2nc(N)nc(N3CCCCC3)n2)[nH]c1=O | -18.1% | -0.6% | -6.5% | 2.99µM* | -4.3%
O=C1OC(c2ccccc2)/C(=C(/O)c2ccccc2)C1=O (stereo unspecified) | -29.9% | -0.3% | 1.3% | -2.9% | -4.5%
COCCNC(=O)c1ccccc1N(Cc1ccccc1)S(=O)(=O)c1ccccc1 | -16.9% | -10.8% | / | -10.2% | -8.2%
Cc1ccc(NCc2ccccc2O)cc1 | -5.7% | -6.3% | -3.3% | 2.7% | -15.4%
COc1cc(OC)c(/C=C2\SC(=O)N(CC(=O)Nc3ccccc3F)C2=O)c(OC)c1 | 0.3% | -1.6% | 0.6% | -12.0% | -10.5%
CC(C)c1ccc(S(=O)(=O)c2cnc(SCC(=O)Nc3cccc(C(F)(F)F)c3)nc2N)cc1 | 10.0% | / | -16.7% | / | -31.4%
CCn1cc(C(=O)NCc2ccccc2OC)c(=O)c2cc(S(=O)(=O)N3CCCCC3)ccc21 | -7.3% | / | -12.3% | / | -10.5%

Bioassay records: PubChem BioAssay, National Center for Advancing Translational Sciences (NCATS)
